Activity calls are given as the source filed them. How the calls were made is not given here.
Target: Thyrotropin receptor (Homo sapiens) (UniProt P16473)
Assay: qHTS for antagonists of the Thyroid Stimulation Hormone Receptor: Hit Validation for Inverse Agonism
Details: hits give high values
Text: The thyroid-stimulating hormone receptor (TSHR) is a member of the 7 trans-membrane-spanning receptor (7TMR) family of cell surface receptors. TSHR-mediated hyperthyroidism is important in thyroid pathology. The development of small molecule antagonists of TSHR may lead to therapeutic approaches for TSHR-mediated hyperthyroidism caused by constitutively activating mutations or stimulating auto-antibodies associated with Graves' disease. Graves' disease is the leading cause of hyperthyroidism and is caused by autoantibodies that stimulate TSHR (TsAbs) causing thyroid growth and unregulated overproduction of thyroid hormones and existing treatments have liabilities (agranulocytosis). In addition, TSHRs are known to be expressed in multiple extrathyroidal tissues including bone, brain, kidney, testis, fat and cells of the immune system but the role of the TSHR in these tissues is not clear. Therefore, TSHR antagonists/inverse agonists could be used as probes of extrathyroidal TSHR function. Finally, TSHR inverse agonists, which are a subclass of antagonists that inhibit agonist-independent (or basal or constitutive) TSHR signaling, could be used to inhibit TSH-independent signaling in patients with recurrent or metastatic thyroid cancer who are receiving thyroid hormone to suppress TSH. […]

Sequence of Thyrotropin receptor (Homo sapiens) (P16473 whole entry, looked up): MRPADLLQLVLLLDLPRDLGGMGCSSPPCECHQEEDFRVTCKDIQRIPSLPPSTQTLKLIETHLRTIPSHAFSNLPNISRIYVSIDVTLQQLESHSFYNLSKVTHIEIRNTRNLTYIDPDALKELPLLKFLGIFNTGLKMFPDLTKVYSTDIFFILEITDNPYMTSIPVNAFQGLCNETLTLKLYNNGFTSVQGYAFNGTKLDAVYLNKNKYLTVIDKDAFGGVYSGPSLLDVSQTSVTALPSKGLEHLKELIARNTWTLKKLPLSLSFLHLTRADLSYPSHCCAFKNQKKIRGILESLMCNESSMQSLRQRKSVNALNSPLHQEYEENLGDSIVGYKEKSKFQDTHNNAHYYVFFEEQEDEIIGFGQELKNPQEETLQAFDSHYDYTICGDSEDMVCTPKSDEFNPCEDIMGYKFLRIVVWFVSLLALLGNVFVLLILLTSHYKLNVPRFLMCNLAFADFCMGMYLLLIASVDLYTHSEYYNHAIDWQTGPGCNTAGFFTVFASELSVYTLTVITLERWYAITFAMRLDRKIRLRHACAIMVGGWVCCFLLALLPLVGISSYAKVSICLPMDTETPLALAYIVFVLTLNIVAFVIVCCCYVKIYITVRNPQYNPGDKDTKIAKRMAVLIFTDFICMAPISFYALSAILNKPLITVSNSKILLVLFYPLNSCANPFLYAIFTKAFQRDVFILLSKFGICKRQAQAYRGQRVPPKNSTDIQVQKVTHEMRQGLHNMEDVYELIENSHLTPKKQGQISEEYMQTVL

Row | Structure (SMILES) | max inhibition
1 | COC(=O)C1=C(c2ccc(-c3ccccc3)c(F)c2)C[C@@H]2CC[C@H]1N2C(=O)NCCOc1ccccc1 | 75% (active)
